Results as given in PubChem BioAssay AID2284330 (EPA ToxCast).
Records with an inconclusive call do not appear. Calls of active or inactive are those of the source. How the source made its calls: active means hit-call score of the fitted dose curve at least 0.9, where 1 is the maximum; inconclusive means response in the unintended direction; inactive means score below 0.9.

The molecules below were run on frog Glucocorticoid Receptor (GR), gene 397897 (assay: ATG_frGR_EcoTox2: Attagene TRANS-FACTORIAL EcoTox-2 HepG2 Assay for frog Glucocorticoid Receptor (GR)).
Experimental: ATG_EcoTox2 is a cell-based, multiplexed assay created by modifying the existing Attagene TRANS-FACTORIAL system to include a panel of nuclear receptors from some or all the following species: human (Homo sapiens), african clawed frog (Xenopus laevis), rainbow trout (Oncorhynchus mykiss), japanese medaka (Oryzias latipes), and zebrafish (Danio rerio). The ECOTOX2-FACTORIAL format uses HepG2, a human liver cell line, with measurements taken at 24 hours after chemical dosing in a 24-well plate. ATG_frGR_EcoTox2 is one of 29 assay components calculated in the ATG_EcoTox2 assay. It is designed to make measurements of mRNA induction, a form of inducible reporter, as detected with fluorescence intensity signals by Reverse transcription polymerase chain reaction (RT-PCR) and Capillary electrophoresis technology.The assay endpoint ATG_frGR_EcoTox2 was analyzed in the positive analysis fitting direction relative to DMSO as the negative control and baseline of activity. Using a type of inducible reporter, measures of mRNA for gain-of-signal activity can be used to understand the reporter gene at the transcription factor-level as they relate to the gene for glucocorticoid receptor. Furthermore, this assay endpoint can be referred to as a primary readout, because this assay has produced multiple assay endpoints where this one serves a reporter gene function. To generalize the intended target to other relatable targets, this assay endpoint is annotated to the nuclear receptor intended target family, where the subfamily is steroidal.
Human liver HepG2 cells are transiently transfected with multiple reporter transcription units (MRTUs) in 6-well plates using FuGene 6 reagent (Roche; 3 ml FuGene/1 mg DNA). The MRTU constructs are regulated by a cis-regulating element (promoter). Each RTU expresses a GAL4-UAS that regulates the transcription of a nearby target reporter gene sequence. A major difference between the CIS and TRANS system is that in CIS activities of endogenous TFs are measured, whereas the TRANS assay evaluates changes in activities of exogenous, chimeric NR-Gal4 proteins. […] At the end of 24 hour incubation, total RNA was isolated using TriZol reagent (Invitrogen). The isolated RNA is then reverse-transcribed using oligo(dT) primer and Mo-MLV reverse transcriptase (Invitrogen) with DNAse I (Ambion) treatment for 30 min. The one-tenth of the produced cDNA was amplified by PCR using Taq DNA polymerase (Invitrogen) and two reporter sequence-specific primers. The PCR products were fluorescently labeled by primer extension with 6-arboxyfluorescein (6-FAM) 5'-labeled reporter sequence-specific primer (2 min at 95 C, 20 s at 68 C and 10 min at 72 C) and these products were digested with 5U of HpaI (New England Biolabs) for 2h at 37 C. The fragments were purified using Qiaquick PCR columns (Qiagen), analyzed on an ABI 3130xL genetic analyzer (Applied Biosystems) with peak positions identified by using a set of X-rhodamine (ROX)-labeled MapMarker1000 molecular weight standards (BioVentures). The raw capillary electrophoresis data was processed using Attagraph software (Attagene).

Structure (SMILES)	outcome	AC50
C=C(c1ccc(C(=O)O)cc1)c1cc2c(cc1C)C(C)(C)CCC2(C)C	inactive	
CC(c1cc2ccccc2s1)N(O)C(N)=O (stereo unspecified)		34.3 µM (active)
Cc1ccc(C)c(OCCCC(C)(C)C(=O)O)c1	inactive	
Cc1cccc(Nc2cc(Cl)nc(SCC(=O)O)n2)c1C	inactive	
C[C@]12C=CC(=O)C=C1CC[C@@H]1[C@@H]2C(=O)C[C@@]2(C)[C@H]1CC[C@]2(O)C(=O)CO	inactive	
CC(C)OC(=O)C(C)(C)Oc1ccc(C(=O)c2ccc(Cl)cc2)cc1	inactive	
C[C@@H]1C[C@H]2[C@@H]3CCC4=CC(=O)C=C[C@]4(C)[C@@]3(F)[C@@H](O)C[C@]2(C)[C@@]1(O)C(=O)COP(=O)(O)O		0.00998 µM (active)
CN(CCOc1ccc(CC2SC(=O)NC2=O)cc1)c1ccccn1 (stereo unspecified)		30.8 µM (active)
CC(C)(Oc1ccc(CCNC(=O)c2ccc(Cl)cc2)cc1)C(=O)O	inactive	
CC(C)(Oc1ccc(Cl)cc1)C(=O)O	inactive	
CC(C)(Oc1ccc(C2CC2(Cl)Cl)cc1)C(=O)O (stereo unspecified)	inactive	
